The text below walks through data of PubChem BioAssay AID1259399 (Fisher Drug Discovery Resource Center, 2018).

Hit rate of the full screen: of about 160,000 compounds, about 240 (0.15%) were called active. Only a selection was taken, and actives are over-represented in it overall. A number with no mark means an inactive call. No stated cut-off is given here; in the data, active means inhibition above about 40%; inactive means the rest.

For this test, the target named is Cyclic GMP-AMP synthase (Mus musculus) (UniProt Q8C6L5). Briefly: cyclic GMP-AMP synthase inhibitors, mouse, primary biochemical chemiluminescence (AID 1259399).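 Further: 0% = negative control wells and 100% = reference inhibitor with no enzyme activity.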 To be noted: recombinant cGAS, Kinase-Glo ATP depletion luminescence; at 12.5 µM; stronger effect = higher value.
Sequence of Cyclic GMP-AMP synthase (Mus musculus) (Q8C6L5 whole entry, looked up): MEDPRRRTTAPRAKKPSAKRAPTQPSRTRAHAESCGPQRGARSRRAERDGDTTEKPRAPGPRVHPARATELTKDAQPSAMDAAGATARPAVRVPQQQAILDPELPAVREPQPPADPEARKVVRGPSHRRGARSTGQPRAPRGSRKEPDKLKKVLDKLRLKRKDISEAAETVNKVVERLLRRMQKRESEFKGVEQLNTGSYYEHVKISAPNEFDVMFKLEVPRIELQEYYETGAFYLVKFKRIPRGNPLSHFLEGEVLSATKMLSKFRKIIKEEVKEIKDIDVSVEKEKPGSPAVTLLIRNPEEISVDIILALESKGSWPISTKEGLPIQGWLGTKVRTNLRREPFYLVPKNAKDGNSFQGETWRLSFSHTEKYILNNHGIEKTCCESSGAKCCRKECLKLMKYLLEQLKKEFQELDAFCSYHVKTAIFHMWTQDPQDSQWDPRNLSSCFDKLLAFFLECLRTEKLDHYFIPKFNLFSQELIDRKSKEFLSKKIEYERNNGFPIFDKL
By inhibition is commonly meant the change of the read-out against control, counted positive when it falls. Turning to `Cc1ccc(-c2nc3cc(C)ccn3c2NC(=O)CC(C)C)cc1`, the inhibition is -7.17%.

`CCCc1cc(C(=O)NC(CC)C2CCCO2)sc1C` (stereo not given): the inhibition was 3.24%.

Consider `COc1ccc(N2C(=O)c3cccc4cccc(c34)C2=O)cc1OC`, for which the inhibition was -7.45%.

As for `COCCN1C(=O)C(c2c(C(C)C)[nH]n(-c3ccc(Cl)c(Cl)c3)c2=O)=C([n+]2ccccc2)C1=O`, the inhibition was -8.94%.

Turning to `CN(C)CCNc1cc(C(C)(C)C)nc2c(-c3ccc(Cl)cc3)cnn12`, the inhibition was -0.291%.

With `CSc1ccc(C(=O)N2CCCC(CO)(CCCc3ccccc3)C2)cc1` (stereo not given), the inhibition was -6.85%.

Regarding `CN(C)c1ccc(/C=C/C=C2/SC(N)=NC2=O)cc1`, the inhibition was -4.74%.

`COc1ccc(-c2nnc3ccc(OCCNS(=O)(=O)c4cccs4)nn23)cc1`: the inhibition was -9.21%.

With `COc1cccc(Cc2c(C)nc(C)nc2N2CCN(S(=O)(=O)c3ccc(NC(C)=O)cc3)CC2)c1`, the inhibition is -9.89%.

For `Cc1ccc(C)c(NC(=O)Cn2nc3c(=O)n(-c4ccc(Br)cc4)ccn3c2=O)c1`, the inhibition was -5.88%.

Take `O=C(Cc1ccc2c(c1)CCC2)Nc1nn2cnnc2s1`: the inhibition is -17.7%.

Consider `COc1ccc(/C=C/C(=O)N2CCC3(CC2)CC3C(=O)N2CCN(c3ccccn3)CC2)cc1OC` (stereo not given), for which the inhibition was -22.2%.

With `CC(C)(C)c1ccc(C2SCC(=O)N2CCC(=O)O)cc1` (stereo not given), the inhibition is -3.76%.

On to `Oc1c(Cl)cc(Cl)c2ccc(N/N=C\c3cccc(Oc4ccccc4)c3)nc12`, for which the inhibition is -3.37%.

Regarding `CCOC(=O)C1(Cc2ccc(OC)cc2)CCN(C(=O)C2CCCC2)CC1`, the inhibition is -2.47%.

In the case of `Cc1c[nH]c(=O)n1-c1ccc(C(=O)Nc2cc(Cl)c(N)c(Cl)c2)cc1`, the inhibition was -14.6%.

Consider `CCCc1nnc2sc(CCc3c(C)n[nH]c3C)nn12`, for which the inhibition was -9.34%.

Turning to `CC(C)(C)c1cc(=O)n2[nH]cc(-c3ccc(Cl)cc3)c2n1`, the inhibition is 40% (active).

Take `O=C1c2ccccc2C(=O)c2cc(Sc3ccccc3)ccc21`: the inhibition was -6.93%.

Take `Cc1cc(=O)[nH]c(SCC(N)=O)c1C#N`: the inhibition is 71.9% (active).

For the compound `COc1cc([N+](=O)[O-])cc2sc(NC(=O)C(C)C)nc12`, the inhibition was -2.21%.

`O=C(COc1ccc(Cl)cc1)Nc1c(-c2cccc(F)c2)nc2ccccn12`: the inhibition is -8.5%.

As for `CCn1cc(-c2cc(NCc3ccccn3)nc3[nH]ccc23)c(C)n1`, the inhibition is -9.58%.

Turning to `COc1ccc(C(NC(=O)C2CCN(CCCc3ccccc3)CC2)c2cccs2)cc1` (stereo not given), the inhibition is -2.89%.

Take `CCN1C(=O)N(C2Cc3ccccc3C2)C(=O)C12CCN(Cc1cccc3ncccc13)CC2`: the inhibition is -16.7%.

Consider `CCCC(=O)Nc1ccc(NC(=O)c2cc(C(C)C)[nH]n2)cc1OC`, for which the inhibition is -8.07%.

Turning to `O=C1c2ccccc2C(=O)N1CN(C(=O)C(F)(F)F)c1ccc(I)cc1`, the inhibition is -2.77%.

In the case of `CC(C)Nc1cc(N2CC(c3ccccn3)C2)ncn1`, the inhibition is -15.6%.

As to `O=C(N1CC[C@@H](O)C1)C1(c2cccc(Br)c2)CC1`, the inhibition was -0.654%.

Take `Cc1ccccc1N1CCn2c1nc1c2c(=O)n(CCN2CCOCC2)c(=O)n1C`: the inhibition was -8.88%.

With `CCn1nc(C(=O)N2CCN(c3ccccc3)CC2)c2c1CCN(C(=O)c1csc(SC)n1)C2`, the inhibition was -7.21%.

Take `CCn1c(=NC(=O)Cc2ccc(C)c(C)c2)sc2cc3c(cc21)OCCO3`: the inhibition was -9.59%.

`Cc1ccc2nc(-c3ccccc3F)c(NC(C)(C)CC(C)(C)C)n2c1`: the inhibition was -1.73%.

For the compound `CC(C)N(C(=O)CN1CCN(C(=O)c2cn(C)cc3c(=O)n(-c4ccccc4)nc2-3)CC1)C(C)C`, the inhibition is -8.86%.

On to `Cc1nc(SCC(=O)c2ccc(Cl)cc2)c(C#N)c(C)c1C`, for which the inhibition is -5.06%.

With `COc1ccccc1C(=O)N1CCC(n2c(=O)oc3ccc(Cl)cc32)CC1`, the inhibition is -5.6%.

As for `COc1cccc(-c2cc(-c3ccc(C(=O)NCCc4ccc(OC)c(OC)c4)cc3)[nH]n2)c1`, the inhibition is -4.79%.

`CCOC(=O)C1=C(O)/C(=C\c2cc(O)cc(O)c2)SC1=Nc1cccc(C(F)(F)F)c1`: the inhibition was -2.35%.

For the compound `N#CC1C(=N)SC(=N)C(C#N)C1c1cccc(O)c1` (stereo not given), the inhibition was 57.5% (active).

In the case of `COCC(=O)Nc1cccc(-n2nc(OCCc3ccc(OC)cc3)nc2-c2ccc(C(F)(F)F)cc2)c1`, the inhibition is -3.56%.

As for `CCn1nccc1NC(=O)C1(C)CCN1C(=O)c1sccc1C` (stereo not given), the inhibition was -3.99%.

For `Cc1ccccc1OCC(=O)N(CCn1cccn1)c1nc2ccccc2s1`, the inhibition was 3%.

For `COc1ccc(C)cc1S(=O)(=O)Nc1ccccc1C(=O)NCc1cccc(Cl)c1`, the inhibition was -4.63%.

As for `Cn1c(=O)n(Cc2ccc(Cl)cc2)c(=O)c2c1nc1oc(C(C)(C)C)cn12`, the inhibition is -8.53%.

`COc1ccccc1C(=O)N1CCN(c2cccc(Cl)c2C)C(=O)C1C` (stereo not given): the inhibition was 51.1% (active).

As for `OC(COCc1ccccc1)CN(Cc1ccc(F)cc1)CC1CC(c2ccc3c(c2)OCO3)=NO1` (stereo not given), the inhibition is -4.2%.

On to `CC1CCCC(NC(=O)c2cc(S(=O)(=O)N3CCCC3)c[nH]2)C1C` (stereo not given), for which the inhibition is -4.23%.

Turning to `N#CC1C(=N)SC(=N)C(C#N)C1c1ccco1` (stereo not given), the inhibition was 36.2%.

Take `Cc1oc(-c2ccc(C(F)(F)F)cc2)nc1CN(C)CC1COc2ccccc2O1` (stereo not given): the inhibition was -4.73%.

In the case of `COc1ccccc1C(=O)N1CCN(CC(OCc2c(F)cccc2F)c2ccc(Cl)cc2)CC1` (stereo not given), the inhibition was -2.63%.

As to `Cc1cc(=O)[nH]c(SCc2cc(-c3ccco3)on2)c1C#N`, the inhibition is 9.2%.

For the compound `Cn1c(=O)[nH]c(=O)c2c1nc(N1CCN(Cc3ccccc3F)CC1)n2Cc1ccccc1`, the inhibition was -1.19%.

For the compound `CC(C)(C)c1cc(=O)n2[nH]cc(-c3ccccc3Cl)c2n1`, the inhibition was -1.72%.

Consider `C=CC[C@@H]1CC=C[C@@H](C)N1Cc1nc(-c2ccc(C)o2)oc1C`, for which the inhibition was 0.508%.

In the case of `COc1ccc(S(=O)(=O)N(CC(=O)N2CCc3sccc3C2c2ccccc2C)C(C)C)cc1` (stereo not given), the inhibition is -2.82%.

As to `CC12OC3(CCCCC3)C(C)(OC13CCCCC3)O2`, the inhibition was -2%.

`COc1ccc(-c2cc(NC(=O)c3cc(F)cc(C(F)(F)F)c3)n(-c3ccc(C)cc3)n2)cc1`: the inhibition is -4.28%.

Take `CN(C)CCNC(=O)c1nn(-c2cccc(C(F)(F)F)c2)c(=O)n(Cc2ccccc2F)c1=O`: the inhibition is 1.41%.

For the compound `COc1ccc(CCOc2nc(-c3ccc(OC)cc3)n(-c3ccc(NC(=O)Nc4ccccc4C)cc3)n2)cc1`, the inhibition is -6.37%.

With `O=C(NNc1nc2c(Cl)cccc2s1)c1cc(=O)c2ccccc2o1`, the inhibition is 4.02%.

Regarding `CC1(C(=O)Nc2cccc3cccnc23)CCN1C(=O)Cc1ccccc1Cl` (stereo not given), the inhibition is -5.18%.

Regarding `O=C(c1ccc(F)cc1F)N1CCC(c2nc(-c3ccc4c(c3)OCO4)no2)CC1`, the inhibition was -1.48%.

Consider `S=C(NN=CC1CC=CCC1)NC1CCCCC1` (stereo not given), for which the inhibition is -5.67%.

With `O=C(O)CN1C(=O)/C(=C\c2ccc(F)c(Br)c2)SC1=S`, the inhibition is 49.9% (active).

For the compound `O=c1cc(-c2ccc(F)cc2)ncn1Cc1cccc2ccccc12`, the inhibition was 5.38%.

Consider `COc1cc2c(cc1OC)C(CNC(=O)NC(C)(C)C)N(Cc1ccc(F)cc1)CC2` (stereo not given), for which the inhibition is -7.88%.

As for `CC(=O)N(CCN(C)C)c1nc2cc3c(cc2s1)OCO3`, the inhibition was 1.62%.

On to `O=C(COc1ccc(Cl)cc1)NCC1CCN(c2nc(Cc3ccc(F)cc3)ns2)CC1`, for which the inhibition was -5.03%.

As to `C=C(C)CN(CC)C(=O)c1ccc(-c2ccc(OC)c(OC)c2OC)s1`, the inhibition is -8.29%.

For the compound `CC(C)(C)c1cc2nc(-c3ccccc3F)cc(C(=O)NC3CC3)n2n1`, the inhibition was -7.68%.

`COc1cc([N+](=O)[O-])ccc1NC(=O)C(C)Nc1ccc2nc(C)sc2c1` (stereo not given): the inhibition was -7.43%.

In the case of `Cc1ccc(S(=O)(=O)N(Cc2ccco2)Cc2nccn2Cc2ccc(C(F)(F)F)cc2)cc1`, the inhibition is -8.05%.

For `COc1ccc(OC)c(CC(=O)NC2CC(C)(C)Cc3c2cnn3-c2cccc(F)c2)c1` (stereo not given), the inhibition is -9.44%.

As to `Cc1ccc(NC(=O)c2ccc(CSc3nc(Cl)cc(N4CCN(C/C=C/c5ccccc5)CC4)n3)cc2)cc1C`, the inhibition is -2.86%.

With `CCn1c(SCc2ccccc2OC(F)F)nnc1-c1c2c(nc3ccccc13)CCC2`, the inhibition was -4.53%.

As for `O=C(Nc1nnc(C23CC4CC(CC(C4)C2)C3)s1)C12CC3CC(CC(C3)C1)C2`, the inhibition was -5.12%.

In the case of `O=C1NC2(CCN(Cc3ccccc3[N+](=O)[O-])CC2)Nc2ccc(Br)cc21`, the inhibition is -4.81%.

On to `CCOCCCN(CC(=O)N(Cc1ccccc1)Cc1sccc1C)C(=O)c1cccc(Br)c1`, for which the inhibition is 1.83%.

For `CC1c2cccn2CCN1Cc1ccc(C#N)cc1F` (stereo not given), the inhibition was -13.4%.

For the compound `CCc1cc2c(=O)c(-c3ccc4c(c3)OCO4)c(C)oc2cc1OC1OC(CO)C(O)C(O)C1O` (stereo not given), the inhibition was -6.86%.

`COc1ccc(C(=O)N2CCCC3(CC2)CNC(=O)O3)cc1N1CCOCC1` (stereo not given): the inhibition was -11.6%.

For `O=C1OC(C[N+](=O)[O-])C(Cl)=C1Oc1ccccc1` (stereo not given), the inhibition was 22.9%.

Turning to `CCc1nc2c(OCCOc3ccc(F)cc3)cccn2c1N(C)C(=O)c1ccncc1`, the inhibition is -2.55%.

As to `COc1cc(C=C2N=C(C(C)(C)C)OC2=O)ccc1OC(F)F`, the inhibition was 1.97%.

As for `NC(=O)c1cncc(-n2ccnc2-c2ccccc2)c1`, the inhibition is -8.08%.
